In the library only some 0.5% were active in any assay of this set; here they are far more common.
E coli growth-1 – counter-screen for AddAB inhibitors: E. coli growth inhibition | E. coli V3065 growth, OD600 absorbance, 18 h | inhibition, % at 11.9 µM | 0.27% of 330,000 active | AID 449728;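 active = inhibition above the campaign's mean inhibition across all tested compounds plus 3 SD, cut at about 9.9% in these data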;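 also: uninfected addAB+ strain grown without phage in ampicillin broth; 0% = DMSO wells and 100% = ciprofloxacin 0.95 µg/ml wells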
Tat export inh – blocks Tat-dependent protein export in E. coli; E. coli MC4100 TorA-mCherry Tat export, fluorescence; 0.036% of 340,000 active; inhibition, % at 10 µM;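 active = mean replicate inhibition at least 50% and at least half of replicates individually reaching 50%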;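 also: exported cargo escapes ClpAP degradation while cytoplasmic cargo is degraded and loses fluorescence; 0% = median of neutral control wells and 100% = median of NaSCN control wells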
phage Ecoli inh – E. coli growth loss with phage present. growth absorbance. inhibition, % at 11.9 µM. 0.26% of 360,000 active. AID 651602; in the data active = inhibition above about 11%
AddAB inh – less growth of phage-infected E. coli with AddAB | E. coli expressing H. pylori AddAB, absorbance growth | inhibition, % at 11.9 µM | 0.29% of 330,000 active | AID 435030; in the data active = inhibition above about 12%;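 also: 0% = vehicle wells of infected cells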
E coli growth-2 – inhibitors of Escherichia coli growth; OD600, 23 h; active compounds read low; OD600 absorbance (no concentration beside the values); 0.21% of 330,000 active;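 active = OD600 absorbance below the run mean of sample wells minus 3.6 SD, in any replicate, cut at about 0.56 in these data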
AddAB conf – confirmation screen: growth loss of phage-infected E. coli expressing H. pylori AddAB | shares compounds with AddAB inh | E. coli V3065 expressing H. pylori AddAB, T4 phage, OD; T4 phage with gene 2 nonsense mutations | inhibition, % at 11.9 µM | 64% of 880 active;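 active = mean inhibition above a set limit taken from the earlier primary screen, cut at about 13% in these data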;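 also: higher means less bacterial growth since AddAB block lets phage replicate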
RecBCD counter – reduces growth of phage-infected RecBCD+ E. coli, AddAB inhibitor counter-screen; shares compounds with AddAB inh; E. coli V66 + mutant T4 phage, OD growth; inhibition, % at 11.9 µM; 73% of 880 active; AID 488955;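 active = mean inhibition above the mean of solvent-only control wells plus 3 SD, cut at about 4% in these data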;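 also: optical density read after an 18 h incubation at 37 °C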
bact viab count – counter-screen for AddAB inhibitors: inhibitors of bacterial viability | absorbance (AddAB counterscreen) | inhibition, % at 11.9 µM | shares compounds with AddAB inh | 35% of 880 active; in the data active = inhibition above about 25%
RecBCD conf – growth loss of phage-infected V66 E. coli, RecBCD confirmation screen. 45% of 890 active. inhibition, % at 11.9 µM. E. coli V66 + T4 2- phage, growth OD. shares compounds with phage Ecoli inh. AID 651982;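 active = mean inhibition over triplicates exceeding the hit threshold derived in the original primary screen, cut at about 11% in these data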
Ecoli viability – counter-screen for RecBCD inhibitors: inhibitors of bacterial viability; shares compounds with phage Ecoli inh; E. coli viability, absorbance (OD) growth; inhibition, % at 11.9 µM; 29% of 890 active; AID 651983; in the data active = inhibition above about 20%;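 also: E. coli strain V66 grown with compound alone and no phage infection; 0% = bacteria with DMSO vehicle only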
AddAB counter – growth loss of phage-infected AddAB E. coli, RecBCD counter-screen. shares compounds with phage Ecoli inh. E. coli expressing H. pylori AddAB + T4 phage, OD growth; gene 2 mutant T4, recBCD-deleted host. inhibition, % at 11.9 µM. 45% of 890 active. AID 651984;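 active = mean inhibition above the solvent-only control wells' mean plus 3 SD, cut at about 22% in these data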;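 also: higher means less bacterial growth from phage killing when AddAB is blocked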
Active calls of the source: *; . = no result given; ! = a repeat was not active.

SMILES | E coli growth-1 | Tat export inh | phage Ecoli inh | AddAB inh | E coli growth-2 | AddAB conf | RecBCD counter | bact viab count | RecBCD conf | Ecoli viability | AddAB counter
COc1ccc(C2C=CCN(S(=O)(=O)c3cccc4cccnc34)C(C)C(=O)N2Cc2ccc(F)cc2)cc1 (centres undefined) | . | . | . | . | 0.75 | . | . | . | . | . | .
CC(C)NC(=O)N(C)CC1Oc2ccc(NC(=O)Nc3ccc(C(F)(F)F)cc3)cc2C(=O)N(C(C)CO)CC1C (centres undefined) | . | . | . | . | 0.67 | . | . | . | . | . | .
C=CCNC(=S)N1CCN(c2cc3c(cc2F)c(=O)c(C(=O)O)cn3CC)CC1 | 99* | 7 | 41* | 100* | 0.076* | 103* | 101* | 104* | 103* | 105* | 104*
Cc1cc(Cl)ccc1C1=CC(=O)CC(c2ccc(F)cc2)C1 (centres undefined) | . | . | . | . | 0.68 | . | . | . | . | . | .
CCCCC1CN=C(N)N1CCCC (centres undefined) | . | . | . | . | 0.69 | . | . | . | . | . | .
FC(F)(F)c1cccc(NC(=S)NCC2COc3ccccc3O2)c1 (centres undefined) | 5 | -7 | 12* | 5 | 0.62 | . | . | . | 7 | 8 | 7
CCn1cc(C(=O)O)c(=O)c2cc(F)c(N3CCN(C(=S)NC(=O)c4ccccc4Br)CC3)cc21 | 99* | 11 | 94* | 97* | 0.067* | 103* | 22* | 102* | 101* | 102* | 102*
Oc1ccccc1N=N/C(=N/Nc1ccccc1O)c1ccccc1 | 1 | 1 | 1 | 4 | . | . | . | . | . | . | .
CCOC(=O)C=CC1CC(c2ccccc2)(c2ccccc2)CO1 (centres undefined) | . | . | . | . | 0.68 | . | . | . | . | . | .
CCOC(=O)c1cn(CC)c2cc(N3CCCCC3)c(F)cc2c1=O | 2 | 7 | 1 | 4 | 0.66 | . | . | . | . | . | .
Cc1ccc(CNC(=O)c2ccc3c(=O)c(O)c(-c4ccc(C)cc4)[nH]c3c2)cc1 | 20* | 3 | 17* | 17* | 0.64 | 21* | 19* | 20 | 11* | 15 | 19
CCN(Cc1ccccc1)c1ccc(/C=N/N2CCOCC2)cc1 | 2 | -6 | 3 | -1 | . | . | . | . | . | . | .
CC=C(NC(C)=O)c1ccccc1 | . | . | . | . | 0.66 | . | . | . | . | . | .
Cc1cc(C)c2c(N=NN3CCOCC3)[nH]nc2n1 | 17* | -5 | 12* | 77* | 0.67 | 71* | 4.2* | 33* | 6 | 6 | 32*
CCn1cc(C(=O)O)c(=O)c2cc(F)c(N3CCN(C(=S)NC(=O)c4ccccc4)CC3)cc21 | 101* | 21 | 82* | 101* | 0.077* | 99* | 100* | 103* | 100* | 100* | 100*
Cc1ccc(NC(=O)Nc2ncccc2C)cc1 | 2 | 10 | 4 | 4 | 0.71 | . | . | . | . | . | .
CC(=O)c1ccc(NC(=O)c2ccc(NC(=O)c3ccco3)cc2)cc1 | 2 | 3 | . | 3 | 0.69 | . | . | . | . | . | .
CC(C)(C)c1ccc(OCCCC(=O)NNC(=O)c2ccccc2O)cc1 | 14* | 11 | 13* | 20* | 0.71 | 7 | 10* | 4 | 8 | 8 | 9
NC(=NCCCCCCN=C(N)/N=C(\N)Nc1ccc(Cl)cc1)/N=C(\N)Nc1ccc(Cl)cc1 | 105* | 156*! | 106*! | 103* | . | 100* | 101* | 100* | 104* | 105* | 104*
COC(=O)/C(=C\c1ccc([N+](=O)[O-])o1)NC(=O)c1ccccc1 | 1 | 2 | 2 | 1 | 0.71 | . | . | . | . | . | .
COc1ccc(/C=C2\SC(=O)N(CC(=O)NNC(=O)c3ccccc3O)C2=O)cc1OC | 18* | -6 | 16* | 23* | . | 20* | 14* | 16 | 6 | 9 | 16
O=C(CSc1nnc(-c2ccccc2O)n1Cc1ccccc1)NNC(=O)c1ccccc1O | 14* | 18 | 13* | 25* | 0.6 | 5 | 5.9* | 5 | 4 | 5 | 8
O=C(CN(Cc1ccc(F)cc1)C(=O)CNS(=O)(=O)c1ccc(F)cc1)NCC1CCCO1 (centres undefined) | 1 | -1 | 0 | 1 | 0.68 | . | . | . | . | . | .
Nc1nc(F)nc2c1ncn2[C@@H]1O[C@H](CO)[C@@H](O)[C@H]1O | 75* | -1 | 68* | 75* | . | 74* | 64* | 77* | 70* | 63* | 78*
Cc1ccc(C=NNC(=O)c2ccc(Cn3cc(Br)c([N+](=O)[O-])n3)o2)o1 | . | . | . | . | 0.67 | . | . | . | . | . | .
SMILES | E coli growth-1 | Tat export inh | phage Ecoli inh | AddAB inh | E coli growth-2 | AddAB conf | RecBCD counter | bact viab count | RecBCD conf | Ecoli viability | AddAB counter
CC(=O)Nc1cccc(NC(=O)CSc2ccc(-c3ccccn3)nn2)c1 | 4 | -5 | 10 | 5 | 0.64 | . | . | . | . | . | .
CN1CC2C3C(=O)N(Cc4ccccc4)C(=O)C3[C@](Cc3ccccc3)(C1=O)N2C(=O)c1ccc(Br)cc1 (some centres undefined) | . | . | . | . | 0.67 | . | . | . | . | . | .
CCCC(=O)NC(c1ccc(OC)c(OC)c1)c1cc(Cl)c2cccnc2c1O (centres undefined) | 11* | -5 | 14* | 8 | 0.66 | . | . | . | 10 | 13 | 19
O=C(OCc1nnc(-c2ccccc2)o1)c1ccc([N+](=O)[O-])o1 | 3 | -2 | 6 | 1 | 0.66 | . | . | . | . | . | .
Oc1ccccc1Nc1nc(NCc2ccco2)c2ccccc2n1 | 0 | -2 | 3 | 2 | . | . | . | . | . | . | .
CNC[C@H](Cc1ccccc1)NC[C@@H](Cc1cccc2ccccc12)NCCc1ccc(C)cc1 | -2 | 4 | 0 | -2 | . | . | . | . | . | . | .
NC(CO)c1cn(C(CCC(=O)O)C(=O)N2CCNCC2)nn1 (centres undefined) | . | . | . | . | 0.7 | . | . | . | . | . | .
N/C(=N\OC(=O)Nc1ccccc1)c1ncc([N+](=O)[O-])s1 | 9 | -15 | 5 | 12 | . | . | . | . | . | . | .
Cc1cc(C)cc(N=C2NC(=O)/C(=C/c3cccs3)S2)c1 | -4 | 6 | 3 | 0 | 0.69 | . | . | . | . | . | .
Oc1ccc(Cl)cc1Cc1cc(Cl)ccc1O | 12* | 0 | 13* | 13* | 0.13* | 6 | 14* | 3 | 9 | 11 | 7
